From PubChem BioAssay (EPA / NIEHS) come the findings set out here.

Inconclusive results are not listed. Activity calls are given as the source filed them. How the source made its calls: active means hit-call score of the fitted dose curve at least 0.9, where 1 is the maximum; inconclusive means response in the unintended direction; inactive means score below 0.9.

The first assay can be described thus: ACEA_AR_antagonist_AUC_viability: ACEA Biosciences xCELLigence Real-Time Cell Analysis on Androgen Receptor Antagonism for Viability (AID 2283776).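 Further: area under impedance growth curve at 80 h after dosing as viability; hits lower the growth signal relative to DMSO meaning cytotoxicity.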 An outline of the steps:
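22Rv1 human prostate cancer cells were seeded on electrode plates, monitored overnight, then exposed to eight 1:4 dilutions from 100 uM final. Impedance-based growth kinetics at 80 h gave an AUC viability endpoint normalized to DMSO.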
`Nc1ccc(Nc2ccccc2)cc1`: the AC50 is 87.5 µM (active).

As for `On1ccccc1=S`, the AC50 was 50 µM (active).

`Cc1ccc(C)c(O)c1`: the call was inactive.

Turning to `O=c1n(CC2CO2)c(=O)n(CC2CO2)c(=O)n1CC1CO1` (stereo unspecified), the AC50 is 1.02 µM (active).

Turning to `Oc1ccc2c(c1)-c1ccccc1C2`, the AC50 is 41.8 µM (active).

With `Cn1c(=O)c2c(ncn2C)n(C)c1=O`, the compound was called inactive.

As for `C1N2CN3CN1CN(C2)C3`, the compound was classed as inactive.

Regarding `COc1cccc(-c2ccc(/C=C\CN3CCCCCC3)cc2Cl)c1`, the AC50 is 45.2 µM (active).

In the case of `Cn1cnc([N+](=O)[O-])c1Sc1ncnc2nc[nH]c12`, the AC50 is 1.52 µM (active).

Take `COC(=O)c1c(Cl)c(Cl)c(C(=O)OC)c(Cl)c1Cl`: the AC50 is 50 µM (active).

For the compound `COC(=O)CC(=O)OC`, the call was inactive.

For the compound `CN(C)c1ccc(Cc2ccc(N(C)C)cc2)cc1`, the AC50 is 50 µM (active).

Turning to `Clc1nc(Cl)c(Cl)c(Cl)c1Cl`, the AC50 is 50 µM (active).

As to `O=c1[nH]c2ccc(S(=O)CCN3CCC(Cc4ccc(F)cc4)CC3)cc2o1` (stereo unspecified), the compound was called inactive.

In the case of `CCCCCCc1ccc(O)cc1O`, the AC50 is 13.7 µM (active).

Take `CCOc1cccc(-n2cc(C(=O)N3CCN(c4cc(C(=O)O)c5ccccc5c4)CC3)nc2-c2ccc(C)cc2)c1`: the AC50 is 11.5 µM (active).

Take `Cc1ccc(O)cc1`: the outcome was inactive.

A short description of another assay: ACEA_ER_AUC_viability: ACEA Biosciences xCELLigence Real-Time Cell Analysis on Estrogen Receptor Agonism for Viability (AID 2283782).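 Further: hit means loss of impedance signal meaning reduced cell growth or viability.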 An outline of the steps:
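Read-out: real-time electrical impedance (RT-CES) area under curve, loss of signal taken as reduced viability, normalized to DMSO baseline. T-47D cells, charcoal-stripped serum medium, compounds up to 100 uM final, continuous exposure, 80 h.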
In the case of `CC(C)CCCCCCCOC(=O)CCCCC(=O)OCCCCCCCC(C)C`, the result was inactive.

For `O=C1CCC(N2C(=O)c3ccccc3C2=O)C(=O)N1` (stereo unspecified), the call was inactive.

On to `CCC(C)(C)C(=O)O[C@H]1C[C@@H](C)C=C2C=C[C@H](C)[C@H](CC[C@@H]3C[C@@H](O)CC(=O)O3)[C@H]21`, for which the half-maximal activity concentration (AC50) was 30.5 µM (active).

For `CC(C)(O)c1coc(S(=O)(=O)NC(=O)Nc2c3c(cc4c2CCC4)CCC3)c1`, the outcome was inactive.

Consider `CC[C@H](C)C(=O)O[C@H]1C[C@@H](C)C=C2C=C[C@H](C)[C@H](CC[C@@H]3C[C@@H](O)CC(=O)O3)[C@H]21`, for which the AC50 is 28.2 µM (active).

As to `CCOCCO`, the outcome was inactive.

For the compound `COCCOc1cc2cc(C(=O)NC3CCN(C(C)C)CC3)n(CC(=O)Nc3ccc(Cl)cn3)c2cn1`, the compound was called inactive.

For the compound `C1=CCCC=CCCC=CCC1`, the compound was called inactive.

Take `Cc1ccc(N)cc1O`: the call was inactive.

Turning to `On1ccccc1=S`, the AC50 is 88.8 µM (active).

Turning to `Cc1ccc(C)c(O)c1`, the call was inactive.

As for `O=c1n(CC2CO2)c(=O)n(CC2CO2)c(=O)n1CC1CO1` (stereo unspecified), the concentration at half-maximal activity (AC50) is 35.7 µM (active).

Turning to `Oc1ccc2c(c1)-c1ccccc1C2`, the concentration at half-maximal activity (AC50) was 79.2 µM (active).

With `Cn1c(=O)c2c(ncn2C)n(C)c1=O`, the compound was classed as inactive.

For `C1N2CN3CN1CN(C2)C3`, the call was inactive.

With `COc1cccc(-c2ccc(/C=C\CN3CCCCCC3)cc2Cl)c1`, the AC50 is 56.3 µM (active).

In the case of `Cn1cnc([N+](=O)[O-])c1Sc1ncnc2nc[nH]c12`, the AC50 was 1.42 µM (active).

Consider `COC(=O)c1c(Cl)c(Cl)c(C(=O)OC)c(Cl)c1Cl`, for which the compound was classed as inactive.

As to `COC(=O)CC(=O)OC`, the compound was classed as inactive.

Turning to `Clc1nc(Cl)c(Cl)c(Cl)c1Cl`, the AC50 was 92 µM (active).

Take `O=c1[nH]c2ccc(S(=O)CCN3CCC(Cc4ccc(F)cc4)CC3)cc2o1` (stereo unspecified): the compound was classed as inactive.

As for `CCCCCCc1ccc(O)cc1O`, the AC50 is 80.1 µM (active).

In the case of `CCOc1cccc(-n2cc(C(=O)N3CCN(c4cc(C(=O)O)c5ccccc5c4)CC3)nc2-c2ccc(C)cc2)c1`, the call was inactive.

Take `Cc1ccc(O)cc1`: the call was inactive.
